Each structure is given as a SMILES string. The whole screen tested about 4,700 compounds, of which about 360 (7.7%) were called active. Many of the other results were omitted from the sample, so actives are more common in it than they were. A number with no mark means an inactive call.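 The calls were made as follows: active = inhibition above a cutoff derived from the DMSO control wells (cut at about 30% in these data); inactive = the rest.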

A short description of the experiment: bead signal artefacts at single dose – biochemical, AlphaScreen, triplicate, counter-screen for MITF inhibitor project (AID 1259376). The conditions noted are these: LysRS AlphaScreen counterscreen, signal interference, at 2.6 µM, stronger effect = higher value. (In general: Bead proximity is the source of the signal in Alpha formats.)
For `COc1cc(NC(=O)CCc2nc(C3=CCN(C)CC3)no2)cc(OC)c1OC`, the inhibition – broadly, the percentage by which the read-out fell short of the control – is 34.2% (active).
For `COc1cccc(CN2CCN(Cc3ccccc3F)CC2)c1`, the inhibition was 16.6%.
Take `COc1ccc(CN2CCN(C(C)C)CC2)cc1`: the inhibition was 10.5%.
Then `COc1ccccc1CN1CCN(C(=O)Cc2ccccc2)CC1`, with 7.15%; and `CCN1CCc2nc3ccccc3c(C(=O)O)c2C1`, with 4.31%.

(Values after PubChem BioAssay AID1259376 (The Scripps Research Institute Molecular Screening Center, 2018).)
